Source: PMC4336329 (PLoS ONE, 2015)
In all, about 310,000 compounds went through this assay and about 14,000 (4.5%) showed an effect of 50% or more. Effects have a minus sign here. Many of the other results were omitted from the sample, so strong results are more common in it than they were.

molecular target: human ether-à-go-go-related gene (hERG) potassium channel (human, UniProt Q12809); assay: primary screen, population patch clamp on CHO cells stably expressing hERG; higher = less effect of the substance
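Further: peak tail current of the secondary pulse compared with the same well before compound.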

Sequence of human ether-à-go-go-related gene (hERG) potassium channel (Q12809 whole entry, looked up): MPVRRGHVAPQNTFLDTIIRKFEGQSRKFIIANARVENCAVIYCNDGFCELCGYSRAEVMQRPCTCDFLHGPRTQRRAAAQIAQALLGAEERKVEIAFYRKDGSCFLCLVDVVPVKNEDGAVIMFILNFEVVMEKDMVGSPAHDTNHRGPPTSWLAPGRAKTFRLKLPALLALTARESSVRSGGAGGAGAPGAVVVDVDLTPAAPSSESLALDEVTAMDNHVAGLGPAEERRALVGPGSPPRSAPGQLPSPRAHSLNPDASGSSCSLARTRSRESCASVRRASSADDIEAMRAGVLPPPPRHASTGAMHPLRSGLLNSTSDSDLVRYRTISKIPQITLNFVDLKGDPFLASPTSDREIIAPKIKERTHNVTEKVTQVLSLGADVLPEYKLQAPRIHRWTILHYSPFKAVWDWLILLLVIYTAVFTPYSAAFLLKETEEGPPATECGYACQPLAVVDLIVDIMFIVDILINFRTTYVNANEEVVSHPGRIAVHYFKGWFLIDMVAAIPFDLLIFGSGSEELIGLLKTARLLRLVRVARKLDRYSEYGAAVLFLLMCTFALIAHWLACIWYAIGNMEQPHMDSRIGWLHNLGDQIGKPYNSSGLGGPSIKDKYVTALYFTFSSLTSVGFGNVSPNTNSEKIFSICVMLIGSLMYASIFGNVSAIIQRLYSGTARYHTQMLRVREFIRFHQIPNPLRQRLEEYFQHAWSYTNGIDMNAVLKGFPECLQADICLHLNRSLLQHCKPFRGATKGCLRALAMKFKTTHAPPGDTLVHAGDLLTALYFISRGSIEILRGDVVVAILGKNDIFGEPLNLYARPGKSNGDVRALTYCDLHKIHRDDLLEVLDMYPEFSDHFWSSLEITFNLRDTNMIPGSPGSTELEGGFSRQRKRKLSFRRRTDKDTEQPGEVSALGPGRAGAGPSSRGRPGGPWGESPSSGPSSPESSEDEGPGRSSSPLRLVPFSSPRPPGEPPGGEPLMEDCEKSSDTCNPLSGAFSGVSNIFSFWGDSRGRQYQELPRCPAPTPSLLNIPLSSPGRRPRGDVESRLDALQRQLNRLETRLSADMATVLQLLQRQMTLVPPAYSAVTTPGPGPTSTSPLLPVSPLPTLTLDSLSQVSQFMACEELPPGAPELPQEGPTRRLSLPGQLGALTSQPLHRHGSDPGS

| Structure (SMILES) | hERG current change (%, negative = inhibition) at 10uM |
| --- | --- |
| CN(Cc1cnn(C)c1)C(=O)c1ccc(OC2CCN(CCc3ccccc3)CC2)cc1 | -42.9% |
| Cc1ccc(CNC(=O)Cn2c([N+](=O)[O-])cnc2C)cc1 | 11.3% |
| Cc1nc2ncnn2c(C)c1CCC(=O)NC(C)CCc1ccco1 (stereo not drawn) | -8.57% |
| C[C@H]1CC[C@H]2C(=O)N3[C@H](c4cccc(N5CCCC5=O)c4)[C@@H](C)CC[C@H]3C(=O)N2[C@@H]1c1cccc(N2CCCC2=O)c1 | -56.3% |
| O=c1[nH]c(=S)n(CCC2=CCCCC2)c(O)c1C=NCc1cccnc1 | -0.946% |
| Cc1ccc(-c2nnc(Cc3ccc([N+](=O)[O-])cc3)o2)cc1 | -64.9% |
| COc1ccc(C(=O)N(Cc2ccccc2)c2cccc(C)c2)cc1S(=O)(=O)N1CCOCC1 | -35.8% |
| Cc1c(C(=O)NC2CCCCC2)sc2ncnc(N3CCN(c4ccccc4)CC3)c12 | 13.7% |
| C[C@@H](C(=O)NCc1ccc(S(C)(=O)=O)cc1)[C@@H]1C[C@@]1(C)[C@@H](NC(=O)OCc1ccccc1)c1ccccc1 | -75.1% |
| CCOc1ccc(CN(C)CC(=O)NCc2ccccc2Cl)cc1 | -89.1% |
| Cc1cc(=O)oc(C)c1C(=O)NCCCN1CCN(c2ccc(F)cc2)CC1 | -53.6% |
| CSCC[C@H](NC(=O)C1=NN(c2c(F)c(F)cc(F)c2F)C(=O)CC1)c1nc2ccccc2[nH]1 | -13.3% |
| COc1ccccc1CCc1nnc(CCC(=O)N(C)Cc2cccc3cnccc23)o1 | -35.3% |
| CN(C)CCCn1c2c(c(SCC(=O)Nc3cccc4ccccc34)nc1=O)CCC2 | -38.4% |
| O=C(Nc1nc2ccccc2s1)C1CC(=O)N(c2ccccc2)C1 (stereo not drawn) | -11.2% |
| Cc1nnc(SCC(=O)NNC(=O)CC#N)[nH]c1=O | -7.01% |
| COCCCn1c(SCC(=O)NNC(=O)c2cccc(O)c2)nnc1-c1ccncc1 | 5.74% |
| C/C(=N\NC(=O)CNC(=O)c1cccs1)c1ccc(Cl)c(Cl)c1 | -2.25% |
| CCC(C)(C)n1nnnc1C(c1ccc(OC)c(OC)c1)N1CCN(c2ccccc2)CC1 (stereo not drawn) | -39.5% |
| Cn1cc(CN2CCCC(CO)(Cc3cccc(Cl)c3)C2)cn1 (stereo not drawn) | -17.1% |
| CCC(=O)OCC(=O)Nc1cc(S(=O)(=O)N(C)C)ccc1Cl | 17.1% |
| O=S(=O)(c1cccs1)N1CCCc2cccc(O)c21 | 7.34% |
| CCCC(=O)N1CCN(Cc2nc3cc([N+](=O)[O-])ccc3n2C)CC1 | -36.8% |

| Structure (SMILES) | hERG current change (%, negative = inhibition) at 10uM |
| --- | --- |
| COCC(=O)N(CCc1ccc(OC)cc1)Cc1nc2ccccc2c(=O)[nH]1 | -2.83% |
| Clc1ccc(C(c2ccc(Cl)cc2)n2cc[n+](CC(OCc3ccc(Cl)cc3Cl)c3ccc(Cl)cc3Cl)c2)cc1.[Cl-] (stereo not drawn) | -62.8% |
| O=C(NCCc1ccccc1)C1CCN(C(=O)Nc2ccccc2)CC1 | 8.37% |
| O=C(COc1ccccc1[N+](=O)[O-])N1CCN(S(=O)(=O)c2ccccc2)CC1 | -46.6% |
| CCc1nnc(NC(=O)CSc2nnc(COc3ccccc3)n2Cc2ccccc2)s1 | 5.71% |
| Cn1cnnc1SCC(=O)c1ccc(O)c(O)c1 | 18.7% |
| COCC(=O)NC1CC2CCCC(C1)N2Cc1ccccc1 (stereo not drawn) | -4.63% |
| O=C(O)c1cc([N+](=O)[O-])ccc1C(=O)Nc1ccccc1 | 12.7% |
| Cc1ccc(CN2CCN(Cc3cnc(C)[nH]3)CC2CCO)cc1 (stereo not drawn) | 10.8% |
| CCN1CCC[C@H]1CNC(=O)c1c(O)c(Cl)cc(Cl)c1OC.O=C(O)C(O)C(O)C(=O)O | -13.8% |
| COc1ccc2nc(N(CCN(C)C)C(=O)/C=C/c3cccs3)sc2c1.Cl | -55.1% |
| O=C(CSc1nc2cc(Cl)ccc2s1)Nc1cccc(S(=O)(=O)N2CCOCC2)c1 | -10.7% |
| CCOC(=O)C1CCCN(C(=O)COc2ccc(S(=O)(=O)N(CC)c3ccccc3)cc2)C1 (stereo not drawn) | -51.8% |
| COc1cccc(C2c3[nH]c4ccccc4c3C[C@H]3C(=O)N(CCCCCO)CC(=O)N23)c1 (stereo partly drawn) | -64.9% |
| O=C(NCCCN1CCN(Cc2ccccc2)CC1)c1nnc(Cc2c(F)cccc2Cl)o1 | -63.1% |
| CCCCN(CCCC)CCCNC(=O)CC1Oc2ccc(C)cc2NC1=O (stereo not drawn) | -49.5% |
| O=c1cc(-c2ccc(O)c(-c3c(O)cc(O)c4c(=O)cc(-c5ccc(O)cc5)oc34)c2)oc2cc(O)cc(O)c12 | -7.09% |
| COc1ccc(NC(=O)c2cccc([N+](=O)[O-])c2)cc1 | 13% |
| CN(C)c1ccc(/C=C2\CC3C4CC=C5CC(O)CCC5(C)C4CCC3(C)C2=O)cc1 (stereo not drawn) | 3.55% |
| O/N=C/c1cc2ccccc2n1Cc1ccccc1F | 13.6% |
| COc1ccc(NC(=O)c2ccc(COc3ccccc3Br)o2)c(OC)c1 | 10.5% |
| COC(=O)c1[nH]c2ccc(C)cc2c1NC(=O)NC1CCCCC1 | 8.55% |
| CCOC(=O)C1CCN(C(=O)CSc2n[nH]c(=O)[nH]c2=O)CC1 | 7.16% |

| Structure (SMILES) | hERG current change (%, negative = inhibition) at 10uM |
| --- | --- |
| COc1ccc(Nc2ccc(Nc3ccc(OC)cc3)nn2)cc1 | 18.6% |
| Cc1ccc(NC(=O)CCN2C(=O)c3ccccc3C2=O)cc1C | 4.19% |
| Cc1nn2c(NCCCN(C)C)c3c(nc2c1-c1ccccc1)CCCC3 | -32.2% |
| CCOC(=O)Cn1c2c(c(=N)c3ccccc31)CCC2.Cl | 4.06% |
| Cc1cc(Cl)ccc1OCC(=O)NNC(=O)c1ccco1 | 8.38% |
| Cc1ccc([N+](=O)[O-])cc1NC(=O)CN1CCCCC1 | -11.7% |
| CCOC(=O)CSc1ncnc2c(C(=O)OCC)c3n(c12)CCC3 | -62.6% |
| Cc1cc(/C=N/n2cnnc2)c(C)n1-c1cccc(Cl)c1 | -22.2% |
| COc1ccccc1C(=O)Nc1cccc(NC(=O)c2ccccc2OC)n1 | 8.14% |
| CCN(Cc1cnn(C)c1)Cc1nc(C(c2ccccc2)c2ccccc2)no1 | -18.2% |
| C[C@]12CS(=O)(=O)C[C@H]1SC(=S)N2c1ccccc1 | -0.916% |
| c1ccc(Cc2nnc(N3CCCCC3)c3ccccc23)cc1 | -26.7% |
| Cc1ccccc1NC1=NCC(C)S1 (stereo not drawn) | -2.32% |
| CCc1cc(Cl)c(OC)c(C(=O)NC[C@@H]2CCCN2CC)c1O.Cl | -59.2% |
| CSCCC(NC(=O)c1ccc([N+](=O)[O-])cc1Cl)C(=O)OCC(=O)N1CCN(C(C)=O)CC1 (stereo not drawn) | 3.12% |
| CC(=O)Nc1cccc(C(=O)Nc2ccc(S(=O)(=O)NC3=NCCCCC3)cc2)c1 | 17% |
| COCCN(CC(=O)Nc1cccc(C)c1C)C(=O)c1cc(-c2ccncc2)nc2ccccc12 | -57.3% |
| CC(=O)c1ccc(N2CCN(C(=O)CCC(=O)Nc3ccc4nc(N5CCN(C)CC5)cc(C)c4c3)CC2)cc1 | 20.3% |
| Cc1ccc(S(=O)(=O)N(C)c2c(C)ccc(S(N)(=O)=O)c2C)cc1 | -10.9% |
| COc1ccc(CN(C(=O)c2cccs2)c2nccs2)cc1OC | -10.9% |
| c1csc(Cn2c(-c3cccs3)nc3ccccc32)c1 | -68.6% |
| Cc1cccc(Nc2ncnc3ccccc23)c1.Cl | -5.93% |
| Cc1ccccc1-n1nnnc1SC(C)C(=O)Nc1ccc(N2CCN(C)CC2)cc1 (stereo not drawn) | -25.4% |

| Structure (SMILES) | hERG current change (%, negative = inhibition) at 10uM |
| --- | --- |
| CC(C)c1ccccc1NC(=O)COC(=O)Cc1c[nH]c2ccccc12 | 7.28% |
| Cc1nc(-c2ccc(NC(=O)Cc3ccccc3)cc2)cs1 | 21.1% |
| O=C1NC(=NCc2ccccc2)S/C1=C\c1ccccc1 | 23.8% |
| Cc1ccc(S(=O)(=O)N2CCN(CC(=O)N/N=C\c3ccccn3)CC2)cc1 | -36.3% |
| O=C(C1=C[C@H](c2ccccc2)C[C@H](OCc2ccc(CO)cc2)O1)N1CCN(Cc2ccccc2)CC1 | -41.2% |
| N#Cc1ccc(C2=CC(=O)C[C@H](c3ccc4c(c3)OCO4)C2)cc1 | -70% |
| COc1ccccc1Nc1nc(N)nc(CN2CCN(c3ccccc3F)CC2)n1 | -35.9% |
| COc1ccccc1-c1cc(C(=O)NCCc2ccccc2)no1 | 5.18% |
| O=S(=O)(c1cccc(C(F)(F)F)c1)N1CCN(C(=S)NCc2ccco2)CC1 | -5.8% |
| O=C(c1cccc(S(=O)(=O)NCc2ccccc2)c1)N1CCN(c2cccc(C(F)(F)F)c2)CC1 | -4.17% |
| O=C(NCc1ccc(Cl)cc1)c1ccc(NC(=O)C2CCCO2)cc1 (stereo not drawn) | 13.2% |
| CC(C)C[C@@H](COc1ccccc1)N1CCN(CCc2ccccc2)CCC1=O | -77.5% |
| CN(C)CCn1c2c(c(SCC(=O)N3CCc4ccccc43)nc1=O)CCCC2 | -44.7% |
| CC(Oc1ccc(Cl)cc1Cl)C(=O)NCCC1=CCCCC1 (stereo not drawn) | 4.46% |
| CC(C)Oc1cccc(C(=O)C2CCCN(C(=O)c3ccc4c(c3)OCO4)C2)c1 (stereo not drawn) | -26.9% |
| COc1ccc(OCC(=O)N/N=C(\C)CC(=O)Nc2ccc(OC)cc2[N+](=O)[O-])cc1 | -93.8% |
| CCOC(=O)C1(Cc2ccccc2C)CCCN(C(=O)CCc2c(C)noc2C)C1 (stereo not drawn) | -29.3% |
| CC(=O)c1c(C(C)=O)c(C)n(C(c2ccccc2)c2ccccc2)c1C | -9.83% |
| Cn1cc(CNCc2cn[nH]c2-c2ccc(F)cc2)c(-c2ccc3c(c2)OCCO3)n1 | -21.6% |
| CCOC(=O)c1c(NCC2CCCO2)c2ccccc2[nH]c1=O (stereo not drawn) | 0.695% |
| CCN(CC(=O)NCc1cccs1)C(=O)CN(C)S(=O)(=O)c1ccc(C)cc1 | -27.3% |
